The supplement of paper PMC11417369
± gives the standard deviation of the averaged measurements. Over roughly 25,000 sequences, “ln(normalized median fluorescence intensity)” has its median near 8.6; the highest 2% begin near 10. This is one part of a sample in which the highest values are shown more often than they occur.

System: PfAP2-EXP AP2 domain (GST-tagged)
Assay: gcPBM binding intensity (ln(normalized median fluorescence intensity)); higher = stronger DNA binding
In short: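 After 1 h on an Agilent 4 × 180k array of primer-extended double-stranded 36-bp intergenic genomic probes and negative controls, bound GST-tagged P. falciparum DNA-binding domains were detected with Alexa488 anti-GST antibody and scanned at 488 nm. The domains had been expressed in E. coli, and binding took place in 1× PBS with 1% milk, 0.2 mg/ml BSA, 0.5% salmon testes DNA and 0.03% Triton X-100. Binding intensity is the highest Masliner-normalised natural-log median intensity across replicate spots of either probe orientation.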

Sequence | gcPBM binding intensity (ln)
ATACAACATATATATACACACATATAATAATAATAA [CACACA_site3367] | 8.62 ± 0.42
AATCGATAACAATGTAGTACCAGAAAAATAAATATT [XGTACX_site8501] | 8.99 ± 0.3
TATATATATAAGATTGTGCACATTAAAATGATAGAA [GTGCAC_site9621] | 9.265 ± 0.049
TATATATATTTATAATGTACACATATATGTAAATAT [XGTACX_site3695] | 8.51 ± 0.2
TAAAAAAAAAAAAAAAGTACACACATACATATAAAT [XGTACX_site3752] | 8.61 ± 0.44
ATGCACATTTATAAAAGTACATGTATGTAATATGTT [XGTACX_site830] | 8.77 ± 0.33
ATATATATATATATATGTACATAATTAATAGCATAT [XGTACX_site1428] | 10.2 ± 0.36
TAGTAATATGTATCCATACACACATACATTTTATTT [CACACA_site873] | 8.52 ± 0.41
TGACCTGTTCAGGTAACACACATATAAACACATACA [CACACA_site4186] | 8.8 ± 0.43
AAATAAAAACATAACAGTACAGTTAACATTTTTATA [XGTACX_site3479] | 8.29 ± 0.35
CCCGTAAATTATGAGTGTACGTTATTTTTTAAAATG [XGTACX_site3946] | 8.81 ± 0.49
GTATATATGTATATGTGTACACATATTCTTAACTCA [XGTACX_site309] | 8.88 ± 0.33
TTGTATAAAATATGTAGTACAATAATATAACATTTT [XGTACX_site8607] | 8.55 ± 0.2
AGAAATAAGAAATATACACACATATAAATATAAATA [CACACA_site7342] | 8.52 ± 0.55
ATAATATAAATACAAACACACAATTGCGTCCACATT [CACACA_site5039] | 8.82 ± 0.38
TTGAATAAATTGGAATAAATATAATAAAATAAGGAA [XGTACX_negctrl_site302] | 8.62 ± 0.38
AATTAATGGTTAAAGGTGCACAATACATATATTACA [GTGCAC_site9943] | 9.57 ± 0.45
TTTTAAATAAATCATGCATGCACATATAATTATATT [TGCATGCA_site151] | 9.94 ± 0.33
GATGCTAAAATTTATACACACAAAAAAAAAAAATTC [CACACA_site3284] | 8.47 ± 0.46
TATACATTTATGTACACACACATATAGGTATATTTA [CACACA_site7408] | 8.47 ± 0.099
GACACCTGCATGAAAGTGCAAAATAGAAAAGGAACA [GTGCAC_site9593] | 9.22 ± 0.38
CATACAGACGAACACACACACATATAAATATAAATA [CACACA_site6443] | 8.74 ± 0.55
TAAACATAAATATACACACAAACATATATGTATTTT [CACACA_site1214] | 8.51 ± 0.32
ACAGCTCTAGGACATGCATGTTATATAGAAAAAGAG [TGCATGCA_site703] | 9.59 ± 0.32

Sequence | gcPBM binding intensity (ln)
CATATACACGAACACACACACATATAAATAAATATA [CACACA_site6379] | 8.73 ± 0.46
TTTTATGATTGACACACACACAAAAAAAAAAAAAAA [CACACA_site7860] | 8.2 ± 0.43
TATAAAAATAAAAAAAGTACACATAAAAATATATAT [XGTACX_site5189] | 8.77 ± 0.33
ATTTATCTATAATATACACACATATAACAGACATAT [CACACA_site6469] | 8.52 ± 0.33
TGTTAATTTCATTTTCTACACACCTATCCTTTTTTT [CACACA_site8157] | 8.88 ± 0.47
TACACATACAGACATACACACATACACATATACACA [CACACA_site6918] | 8.66 ± 0.38
CTGAATGTATATATTTGTACATATATATATATATAT [XGTACX_site5557] | 10.4 ± 0.22
AATGTGATAATATACACACACGCATATATATATATA [CACACA_site323] | 10.2 ± 0.2
ATATATATATATATATGTACATATTTTATTTAATTT [XGTACX_site1807] | 10.2 ± 0.28
GTGAAATGGAAAAAAAGTACAGATTACATAAGTATT [XGTACX_site6355] | 8.64 ± 0.42
GAAAAAAGAAATTAAACATGCATCTGCAAATTTAAA [TGCATGCA_site974] | 8.34 ± 0.42
TATATATATAAATACACACACATATATATATATATA [CACACA_site4867] | 10.2 ± 0.25
AGTTCAGAATTGAATAGTACATAAATATAACAAAAT [XGTACX_site650] | 8.88 ± 0.36
ATATATATATATATATGTACATATATACATATACAT [XGTACX_site2350] | 9.99 ± 0.43
GAATATTAAACAAACACACACACATATATTTATATA [CACACA_site7563] | 8.63 ± 0.42
AACATAAAAAAAATATGTACATATATAATATATATA [XGTACX_site3764] | 8.85 ± 0.23
TATAAAAGTGGACACACACACATATATATATATATA [CACACA_site4673] | 10.2 ± 0.64
TTTTTTTTTTTTGATGCACACACCTGAACGAGTTAA [CACACA_site317] | 8.62 ± 0.32
GAGAAATGGGGACACACACACATATTATATATATAT [CACACA_site4943] | 9.71 ± 0.2
ATAAATATAGGACACACACACATATTATATATATAT [CACACA_site5658] | 9.65 ± 0.12
TTTTAAACAAGACACACACACATATATATATATATA [CACACA_site925] | 10.2 ± 0.35
AAACCTTTAGAAAATCGTACAAAACATAACCACCTA [XGTACX_site1098] | 8.81 ± 0.61
TGACCGTTTTAAGAGTGTACAAAAAAAAAAAAAAAA [XGTACX_site4141] | 8.21 ± 0.43
TACAAGCCCAATTCAAGTACATATATATATATATAT [XGTACX_site5569] | 10.2 ± 0.44

Sequence | gcPBM binding intensity (ln)
ATTCTACACAGACATACACACATATATATATATATA [CACACA_site5826] | 10.2 ± 0.4
TTCTTCTGTTTTATTACACACCATTTTGTGTATACA [CACACA_site7059] | 8.96 ± 0.35
CATATATACACATACACACACACACGGACACGCACA [CACACA_site6910] | 8.87 ± 0.53
AAAATATATACAATATGTACATATATATATATATAT [XGTACX_site1898] | 9.96 ± 0.35
CACAGACACGGACACACACACATATATATATATATA [CACACA_site5248] | 10.2 ± 0.26
TCAAAAATTTATATAGTGCAATATATATATAATGTA | 8.31 ± 0.42
TACATACAGAAACACACACACACATATATATATATA [CACACA_site2919] | 10 ± 0.28
AATTATATTTGAAATACACACATAAAAACCATATAG [CACACA_site7598] | 8.89 ± 0.51
AAAAAAATCACATAATATACTTTATTTTATTTTGTA [GTGCAC_negctrl_site562] | 7.89 ± 0.33
TTTATACTTTCAAAATGTACATATATATATATATAT [XGTACX_site6241] | 10.2 ± 0.24
GAATAATCTAGAAACACACAAACACGACAAAAGAAA [CACACA_site4135] | 8.93 ± 0.55
AATAAATTACTATGTACACACATAAGAGTATAAATA [CACACA_site6940] | 8.56 ± 0.32
TATATATTTTTTTCAAGTACACATTACAGTTACATA [XGTACX_site2713] | 8.62 ± 0.38
AAAAAAAAAAATATCACACACACATAAATATAAACC [CACACA_site2278] | 8.77 ± 0.49
ATATAAAAAAAAAAAAAAAAATATATATATATATAT [GTGCAC_negctrl_site251] | 10.2 ± 0.13
ATTATTGTTTATTGATTTTTGTTAAAATAGGAAATT [GTGCAC_negctrl_site181] | 8.37 ± 0.4
TCATAACAACTTTGTGTGCACATAAAACATGTATAT | 8.94 ± 0.3
ATATATATATATATAGTGCACATTTATATAATTATT | 10.3 ± 0.17
ATATATATATATATATGTACATATGTCAACTGTCTA [XGTACX_site8636] | 10.3
ATACTTTTATTTTTGGTGCATATATCATGTAGACGT | 9.025 ± 0.035
AATAAATAAGCAACATGTACATACAAATATATACAT [XGTACX_site8529] | 8.48 ± 0.35
TCTTTTAAACAGTACACACACACATATATATATATA [CACACA_site924] | 10.3 ± 0.22
ATAATATATAATATAGTGCATTATTTATTAATTAAT [GTGCAC_site9852] | 8.56 ± 0.085
TATATACGCAAACACACACACACATACACCCACATA [CACACA_site1724] | 8.59 ± 0.44

Sequence | gcPBM binding intensity (ln)
GGAATTATAATAAATGGTACACATAAAAAAAAAAAA [XGTACX_site8343] | 8.77 ± 0.59
TATAAACACCCATATAAACACACATATAAACCAACA [CACACA_site8790] | 8.73 ± 0.43
ATATATATATATATTGTACACACATTTATGCATATA [CACACA_site9055] | 10 ± 0.2
TTATTCTAAAAATATACACACAACAACAAACAAACA [CACACA_site1543] | 9.04 ± 0.39
ATATATATATATATAGTGCATAAAATAAGTTTCTAA | 10.2 ± 0.28
ATAAAAAAAGATGAACGTACATATATTTTAAAAATC [XGTACX_site5950] | 8.7 ± 0.45
ATAAATAAAACAACAGTGCAATAAAATTAGTTGAGG | 9.035 ± 0.021
AGTATACTCGGACACACACACACATATATATATATA [CACACA_site5031] | 10.3 ± 0.2
ATATATATATATATATGTACATATTATTATTTTGAT [XGTACX_site4752] | 10.1 ± 0.38
ATTATATTTCAATTATGTACATATAAAATGAATAAA [XGTACX_site4204] | 8.43 ± 0.38
AATAAATGGAATGTCACACATATATATATATATATA [CACACA_site4869] | 10.2 ± 0.37
AAACATAAGAAACACACACACATATATATATATATA [CACACA_site3642] | 10.1 ± 0.35
TAATCATAAAAAAATACACACATATATAATATATAT [CACACA_site1983] | 8.51 ± 0.3
ATATATATAAATATATGTACTAATATATACATATAT [XGTACX_site2289] | 8.22 ± 0.092
TATATATATATATATGTACACACATCAATCATATTA [CACACA_site8594] | 10.1 ± 0.36
CGAACAAACAAATAAACACACAAAAAAAGATATATA [CACACA_site6944] | 8.72 ± 0.57
CAAGGAACCGGACACACACACATAAATGTATTTATA [CACACA_site4574] | 8.46 ± 0.5
ATATTAGATTAATTTACACACAGAAAATGAGATTTT [CACACA_site541] | 8.21 ± 0.36
TACATGCATTTCTCATGTACATAATTTTCCCATATT [XGTACX_site5158] | 8.81 ± 0.4
TATATATCTATATATTGTACATATGTTTGTATGTGT [XGTACX_site7420] | 8.54 ± 0.29
ATATATATATATATATGTACATATTTTAATAATTAA [XGTACX_site8549] | 10.2 ± 0.23
TATATATTATATATATGTACATATTGTTGTGTATAT [XGTACX_site767] | 8.63 ± 0.29
AATGAACAGACGAGCACACACACACCCATATATATA [CACACA_site1018] | 8.85 ± 0.35
